Screening data from PubChem BioAssay.
PrP 5UTR inh: inhibition of PrP 5' UTR reporter expression | cell-based PrP 5' UTR mRNA reporter, plate reader | inhibition, % (test concentration not listed) | hit rate 0.35% among 340,000; in the data active = inhibition above about 52%; note: 0 = median of the neutral control wells
PrPC TRFRET: cell surface PrPC inhibition, primary TR-FRET screen; P04156; hit rate 0.43% among 370,000; inhibition, % at 13.8 µM; TR-FRET read-out; in the data active = inhibition above about 24%; note: 0% = median of the test wells and 100% = reference compound wells
SARS 3CLpro inh-1: SARS-CoV 3CLpro protease inhibition; P0C6X7; recombinant SARS-CoV 3CLpro, quenched FRET peptide cleavage; inhibition, % at 6 µM; hit rate 0.14% among 290,000; AID 1706; in the data active = inhibition above about 12%
CCHF vOTU inh: CCHFV vOTU protease inhibition; Pep-AMC fluorescence; inhibition, % at 11.5 µM; hit rate 0.55% among 370,000; in the data active = inhibition above about 30%; note: 0% = vehicle wells with enzyme and 100% = no enzyme wells
SARS 3CLpro inh-2: SARS 3CLpro inhibition, confirmation assay; shares compounds with SARS 3CLpro inh-1; QFRET protease activity assay; inhibition, % at 6 µM; hit rate 36% among 380; AID 1879; in the data active = inhibition above about 13%
* = called active by the depositor; x = not tested or not shown. Rows were chosen to be rich in hits. Some 1.3% of all compounds tested hit in one or more screens of this group.

SMILES	PrP 5UTR inh	PrPC TRFRET	SARS 3CLpro inh-1	CCHF vOTU inh	SARS 3CLpro inh-2
CC1CCc2c(nc3ncnn3c2NCCN(C)C)C1 (stereo unspecified)	-15.3	-5.7	-3.2	-6.2	x
FC(F)(F)c1cccc(NC(=S)NNC(=S)NCc2ccccc2)c1	-36.2	2.3	13.6*	23.9	1.5
O=C(NNC(=O)C1CCCO1)c1ccc(Br)cc1 (stereo unspecified)	-24.8	2.5	-8.7	-23.2	x
O=C(CSc1ncnc2scc(-c3ccccc3)c12)Nc1ccc(C(=O)O)cc1	-33.7	0.9	12.8*	0.7	6.1
CCCC(=O)Oc1ccc2c(C)cc(=O)oc2c1	-40.7	-1.3	17.3*	-303.2	24.1*
CCN(CC)C(=O)C1=C(C)N(Cc2ccc(C(C)(C)C)cc2)C(=O)C(CC(=O)NC2CCCC2)C1 (stereo unspecified)	x	6.3	x	18.7	x
COC(=O)C1=C(C)NC(=S)NC1c1ccc(-c2ccccc2C(=O)OC)o1 (stereo unspecified)	-26.3	6.9	13.1*	2.0	-5.0
COc1cc(/C=C/C(=O)OCC(=O)N2CCCCCC2)ccc1OCC#N	-11.5	-1.4	-2.1	-9.2	x
CC(=O)n1cc(N(C(=O)CCl)c2ccc(Cl)cc2)c2ccccc21	x	x	12.8*	x	34.6*
COc1cccc(C(C(=O)NCc2ccco2)N(Cc2ccco2)C(=O)Cn2nnc3ccccc32)c1 (stereo unspecified)	-22.8	3.3	27.9*	7.7	40.0*
COC(=O)C1=C(c2ccc(C(C)=O)cc2)C[C@@H]2CC[C@H]1N2C(=O)NCc1ccc2c(c1)OCO2	1.5	-3.9	x	8.6	x
C(=NN1CCCCCC1)c1cccc2ccccc12	-25.7	-3.5	x	8.8	x
Cc1ccc(S(=O)(=O)N2CCN(S(=O)(=O)c3ccc4c(c3)OCCO4)CC2)cc1	-23.5	3.9	12.3*	-7.1	-3.2
COc1ccccc1CC(=O)NC1CCC(C)CC1 (stereo unspecified)	-18.8	-1.8	-3.0	-3.6	x
COc1ccc(C(=O)Oc2cccnc2)cc1	-12.6	2.4	25.2*	14.8	39.0*
CC(C)c1ccc(NC(=O)CSc2nc3ccsc3c(=O)n2Cc2ccc(C(=O)O)cc2)cc1	1.7	-6.9	13.3*	3.0	5.2
O=C(CN1C(=O)c2ccccc2C1=O)Oc1ccc(F)cc1	x	x	12.5*	x	9.9
CC(C)CC(=O)NC(c1ccccc1Cl)c1c(O)ccc2ccccc12 (stereo unspecified)	7.1	16.0	12.9*	3.1	2.0
N#Cc1ccc(C(=O)OCc2cccc(S(=O)(=O)N3CCOCC3)c2)cc1	-8.0	-5.3	x	-7.6	x
O=C(O)Cn1c(SCCOc2ccc(Cl)cc2)nc2ccccc21	-16.8	-5.6	2.2	-15.2	x
O=C(N/N=C/c1ccccc1)c1cc[n+]([O-])cc1	-29.5	2.0	0.2	9.3	x
COc1c(Cl)cc(C(=O)O)cc1Cl	-37.0	-4.0	x	-2.7	x
O=C(Oc1cccnc1)c1ccccc1[N+](=O)[O-]	-10.0	3.0	19.8*	1.9	50.8*
CC(C)(C)OC(=O)NCCC(=O)Oc1ccc2ccc(=O)oc2c1	-7.6	x	28.9*	x	59.2*
O=C(N/N=C/c1ccncc1)c1cccc(S(=O)(=O)Nc2ccc(Cl)cc2)c1	-3.4	5.6	62.0*	6.8	-0.8
SMILES	PrP 5UTR inh	PrPC TRFRET	SARS 3CLpro inh-1	CCHF vOTU inh	SARS 3CLpro inh-2
Cc1cc(C)n(C(=O)c2ccc(C)c(Br)c2)n1	-2.4	1.6	13.9*	-15.1	13.4*
O=C(Nc1nc(-c2cccc([N+](=O)[O-])c2)cs1)c1cccc([N+](=O)[O-])c1C(=O)O	-13.5	-23.1	17.5*	8.2	5.5
Cc1cccc(N2CCN(C(=O)c3ccc(N4CCCC4=O)cc3)CC2)c1C	-6.7	0.5	-2.8	12.0	x
O=C(OCC(=O)N1c2ccccc2Sc2ccccc21)c1cccnc1	-26.3	5.7	20.9*	10.8	22.3*
Cc1ccc(S(=O)(=O)N2[C@@H](c3ccccc3F)C(C(=O)O)=CC[C@H]2c2cccc(C)c2)cc1	-10.4	8.2	x	4.7	x
O=C(NCC(=O)N1CCN(Cc2ccccc2)CC1)c1ccc(Br)cc1	-11.0	-7.2	12.3*	-6.5	1.5
COc1cc2c(cc1NC(=O)c1cccc([N+](=O)[O-])c1)oc1ccccc12	-7.8	-0.6	-0.5	2.9	x
COc1c(Cl)cc(C(=O)NN)cc1Cl	-6.3	2.7	16.2*	-9.1	17.3*
CCc1ccccc1S(=O)(=O)Cc1ccc(C(=O)NC2CCCC2)o1	-5.2	-1.1	-2.4	-6.7	x
O=C1C=C(c2ccc(F)nc2)CCC1	-7.0	1.5	x	0.6	x
CCc1ccc(NC(=O)C2CCCN(S(=O)(=O)c3ccc4[nH]c(=O)ccc4c3)C2)cc1 (stereo unspecified)	-20.7	0.9	13.1*	2.1	1.2
